Test results as given in ChEMBL document CHEMBL3988442, “University of Dundee, Small-Polar-MMV Screening Library” (2021).

Legend:
[1] = molecular target: T1, Aspartate--tRNA(Asp/Asn) ligase (Mycobacterium tuberculosis (strain ATCC 25618 / H37Rv)) (UniProt P9WFW3); experiment: Assay for Asp RNA synthetase-1 from Mycobacterium tuberculosis; format: functional; design: scale not given: direction of the effect not stated beside the values; conditions: 30 µM; also: in the data most compounds retested in dose-response had high values
T1 sequence (whole entry): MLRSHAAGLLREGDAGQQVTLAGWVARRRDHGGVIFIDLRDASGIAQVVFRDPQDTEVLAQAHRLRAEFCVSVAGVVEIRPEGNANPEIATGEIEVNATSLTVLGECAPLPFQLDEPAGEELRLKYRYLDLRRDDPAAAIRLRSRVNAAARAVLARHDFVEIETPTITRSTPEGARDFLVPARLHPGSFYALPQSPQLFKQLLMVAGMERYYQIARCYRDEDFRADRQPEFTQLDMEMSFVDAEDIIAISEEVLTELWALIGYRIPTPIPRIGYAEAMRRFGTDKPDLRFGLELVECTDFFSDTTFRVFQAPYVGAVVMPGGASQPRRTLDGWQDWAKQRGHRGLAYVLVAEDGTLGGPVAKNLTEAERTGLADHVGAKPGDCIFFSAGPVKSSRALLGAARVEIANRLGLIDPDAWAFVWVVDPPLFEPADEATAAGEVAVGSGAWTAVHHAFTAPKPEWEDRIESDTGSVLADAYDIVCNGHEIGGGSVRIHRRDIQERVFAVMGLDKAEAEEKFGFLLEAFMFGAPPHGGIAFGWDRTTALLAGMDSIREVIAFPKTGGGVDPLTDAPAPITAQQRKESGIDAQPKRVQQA

[2] = molecular target: Shiga toxin 2 (Escherichia coli O157:H7) (UniProt P09385+P09386); experiment: E. coli 0.157:H7 Shiga Toxin SOP - stx2 screening assay; format: functional; design: scale not given: direction of the effect not stated beside the values; conditions: 30 µM

SMILES | Percent Effect [1] [%] | Percent Effect [2] [%]
CCc1ccc(O)c(C(=O)NC2CCN(Cc3ccncc3)CC2)c1 | -4.26 | -67.7
Cc1cnn(CC2CN(Cc3nc4ccccc4nc3C)CCO2)c1 (stereo not drawn) | -3.52 | -0.0617
COCCN1CCc2cc(C(=O)N(C)C)c(NCC3CC3)nc2CC1 | 0.183 | 0.232
Cn1nc(C2CCCN(Cc3cccc(F)c3)C2)c2nccnc21 (stereo not drawn) | -0.491 | 14.8
COC(=O)CCc1c(C)nn(-c2nc(C)cc(=O)[nH]2)c1C | -5.2 | -12.7
Cn1cc(C[C@H]2[C@@H](O)CCN2C(=O)C2CC=CC2)cn1 | 7.16 | -21.6
COc1ccc(CN(C)C(=O)CCc2c(C)nc(C)[nH]c2=O)cc1OC | -5.24 | -6.32
Cc1nc(C2CCCN(C(=O)CCCn3cccn3)C2)no1 (stereo not drawn) | -5.28 | -27.3
Cc1n[nH]c(C)c1C1COCCN1C(=O)Cc1cccc(F)c1 (stereo not drawn) | 3.85 | -14.1
CCn1ccnc1CN1CCC(CNC(=O)c2ccc(C)nc2)C1 (stereo not drawn) | -0.565 | -34.1
CSc1ccc(NC(=O)Nc2ccc3c(c2)N(S(C)(=O)=O)CC3)cc1 | -2.32 | -21.8
COc1ccc(OC)c(NC(=O)N2CCCC2c2ccco2)c1 (stereo not drawn) | -4.36 | 0.199
Cc1nc(CN(C)C2CCN(Cc3sc(C)nc3C)C2)no1 (stereo not drawn) | 0.197 | -0.768
CCN(CC1CCOC1)C(=O)Nc1ccc(-n2cncn2)nc1 (stereo not drawn) | -0.722 | -25.9
CCn1cc(NC(=O)NCC(O)CN2CCc3ccccc3C2)cn1 (stereo not drawn) | 6.51 | -38.6
Cn1cnnc1C1CCCN(C(=O)Cc2ccc3c(c2)OCCO3)C1 (stereo not drawn) | -2.39 | 11.9
CC(C(=O)N1CCc2ccccc2C1)n1cc(Br)cn1 (stereo not drawn) | 2.59 | -59.4
c1ncn(CC2CCCN2Cc2cn3ccsc3n2)n1 (stereo not drawn) | -3.37 | -3.31
COCCN1CCN(Cc2cccc(C(=O)N(C)C)c2)CC1C (stereo not drawn) | 1.34 | -34.7
COc1c(C2CCCN2C(=O)c2ccnc(N(C)C)c2)c(C)nn1C (stereo not drawn) | 2.59 | 25.8
Cc1c[nH]cc1C(=O)N1CCN(CCc2cccs2)CC1 | -4.34 | -33.2
O=C(NC[C@H]1OC[C@@H]2CCN(C(=O)c3ccco3)C[C@@H]21)C1CC1 | 3.37 | -7.69
CCc1nc2n(n1)CC(NCc1ncc(-c3ccccc3)o1)CC2 (stereo not drawn) | 0.562 | 9.14
Cc1nccc(-c2cccc(NCC(=O)N3CCc4sccc4C3)c2)n1 | -0.955 | 8.31
CCOc1ccccc1C(=O)NS(=O)(=O)c1ccc2c(c1)OCCCO2 | -0.534 | 19.9

SMILES | Percent Effect [1] [%] | Percent Effect [2] [%]
Cc1nc(C)n(CC2CCCCN2CCS(C)(=O)=O)n1 (stereo not drawn) | -3.09 | -15.8
O=C(CCCc1nc2ccccc2[nH]1)N1CCCC(n2cccn2)C1 (stereo not drawn) | 0.834 | 3.01
CC(C)OCc1ncn2c1CN(Cc1cccs1)CCC2 | 8.33 | -0.247
O=C(Nc1cccc(CN2CCOC2=O)c1)N1CCSCC1 | -4.15 | -52.5
Cc1cc(-c2ccc(C(=O)O)cc2)nc(C2CCCN(C(C)C)C2)n1 (stereo not drawn) | -0.0735 | -2.97
CCNC(=O)CCN1CCC(c2cc(N3CCOCC3)nc(C)n2)CC1 | -4.4 | -10.2
CCc1cc(O)nc(C2CCCN2C(=O)c2cccnc2)n1 (stereo not drawn) | 2.54 | 2.33
CS(=O)(=O)N[C@@H]1CN(C(=O)c2ccccn2)[C@@H]2CCCO[C@@H]21 | -4.14 | 3.94
Cc1cccc(CN(C)Cc2nc3c(cnn3C)c(=O)[nH]2)c1 | 3.62 | 35.9
CO[C@@H]1CCN(Cc2cnn(C)c2)[C@@H]2CN(Cc3ccco3)C[C@@H]21 | -4.07 | -22
CN(C)c1ccc(NC(=O)NCc2ccccn2)cn1 | 3.94 | -60.4
CCc1ncc(C(=O)N2CCCCC2Cn2cccn2)s1 (stereo not drawn) | -4.28 | 15.5
Cc1cc(=O)n(CC(=O)NCC2CCCO2)c(-c2cccc(Cl)c2)n1 (stereo not drawn) | 8.05 | -13.2
CCc1csc(C2CCCN(C(=O)c3cnn(CC)c3)C2)n1 (stereo not drawn) | 0.0599 | -7.95
Cn1ccnc1CN1CCCCC1Cn1cccn1 (stereo not drawn) | 2.66 | 11.2
Cc1ccc(Cl)cc1N1CCC(CNC(=O)CC(F)(F)F)C1 (stereo not drawn) | -1.19 | -45.5
O=C(c1nc(=O)[nH][nH]1)N1CCCC(c2cc(C(F)(F)F)[nH]n2)C1 (stereo not drawn) | -1.69 | -21.8
COCCN1CCC(Cc2cncc(-c3ccc(C(=O)O)cc3)n2)C1 (stereo not drawn) | 4.51 | 8.34
Cc1cc(CN(C)C(=O)C2CCCN(C(=O)c3ccc(Cl)cc3)C2)no1 (stereo not drawn) | 8.83 | -26.7
Cc1nnc(NC(=O)CN2CCCC(Cn3cncn3)C2)s1 (stereo not drawn) | 2.66 | -3.39
CS(=O)(=O)N1CC[C@H]2O[C@H](C(=O)NCCc3ccncc3)CC[C@H]21 | 7.02 | -26
O=C(N[C@@H]1CN(Cc2ccsc2)[C@@H]2CCCO[C@@H]21)C1CC1 | -0.611 | -18.9
CCN1CCn2nc(CCC(=O)N3CCCC3)cc2C1 | -0.386 | -5.54
CNc1cc(N2CCCC2CNCc2ccc(Cl)o2)ncn1 (stereo not drawn) | -2.44 | 26.8
CN1CCN(Cc2cnc3n2CCN(Cc2cccs2)C3)CC1 | 5.52 | -18.8

SMILES | Percent Effect [1] [%] | Percent Effect [2] [%]
Cc1ncsc1C(=O)NCCOc1ncc(Cl)cc1Cl | 3.06 | -33.3
O=C(CCc1ccccc1)NCC1CCN(Cc2ccsc2)CC1 | -3.19 | -9.05
Cc1cccc(CN2C(=O)CO[C@@H]3CN(CCO)C[C@H]32)c1 | -4.77 | 2.07
O=C(c1cscn1)N1C[C@@H]2C[C@@H](c3nnc(C4CC4)o3)O[C@@H]2C1 | 1.21 | -37.8
O=C(c1cc[nH]n1)N1CCCC1C1CCN(Cc2ccccc2)CC1 (stereo not drawn) | 6.59 | -28.1
O=C(CCOc1cccc(F)c1)N1CCCC(n2cncn2)C1 (stereo not drawn) | -2.92 | 5.88
Cn1c(C2CC2)nc2c1CCN(CCOc1ccc(C#N)cc1)C2 | 3.25 | -7.77
O=C(c1ccsc1)N1CCOC2(CCN(Cc3cccnc3)CC2)C1 | 0.932 | -9.41
Cc1cc(C)c(CNC(=O)NCC(O)c2cccc(F)c2)c(=O)[nH]1 (stereo not drawn) | 2.36 | 28.2
CN(C)C(=O)CN1C[C@@H]2CC[C@H](C1)N(Cc1cccc(Cl)c1Cl)C2 | 0.661 | 1.27
CCn1ccnc1CN1CCN(CCOc2cccc(C#N)c2)CC1 | -0.322 | -9.38
COc1cccc(CN2CCCC3(CCN(C(=O)c4ccco4)C3)C2)c1 (stereo not drawn) | 0.0455 | -1.7
O=C(CCCOc1ccccc1Cl)N1CCCC(n2cncn2)C1 (stereo not drawn) | -3.9 | 19.3
O=C(C1=CCCC1)N1C[C@H](Oc2cccnc2)[C@H]2OCCC[C@H]21 | -2.63 | -10.5
COC(=O)c1cccn1C1CCN(CC(=O)NC2CCCCC2)CC1 | -1.64 | 1.4
O=C(CCCc1cn[nH]c1)N1CCOCC(O)C1 (stereo not drawn) | 5.55 | 5.53
Cc1noc(C)c1CN1CC[C@H]2OCC[C@@H](C(=O)NCC3CC3)[C@@H]2C1 | -1.49 | -13.8
COc1ccnc(N2CCN(C(=O)c3csc(C(C)C)n3)CC2)n1 | -5.15 | -4.83
Cc1ccc(N2CCC3(CCCN(C(=O)c4cccnc4)C3)C2)nn1 (stereo not drawn) | 8.13 | -11
COc1ccc(CNC(=O)CNc2cc3c(cc2Cl)OCCCO3)cc1 | 2.02 | 0.898
CCOc1nnc(CNC2CCCN(c3ccc(C)nn3)C2)s1 (stereo not drawn) | 9.48 | 19.6
Cc1ccc(CCN2CCC(N(C)Cc3noc(C4CC4)n3)C2)cc1 (stereo not drawn) | -2.9 | -69.9
Cc1cnn(CC2CCCN2CC(=O)N(C)CCC#N)c1 (stereo not drawn) | -0.546 | -11.9
c1coc(CN2CCCC3(COCCN(Cc4c[nH]nn4)C3)C2)c1 (stereo not drawn) | 2.45 | 4.89
CCCNC(=O)NC(=O)CN(CC(C)O)c1ccccc1 (stereo not drawn) | 1.53 | 20.6

SMILES | Percent Effect [1] [%] | Percent Effect [2] [%]
c1ccc(-n2ccc(CN3CCCC3Cn3cccn3)n2)cc1 (stereo not drawn) | 4.81 | -19.3
CC(C)N(CC(N)=O)Cc1csc(Cc2ccccc2)n1 | 0.228 | 12
Cc1nc(-c2ccsc2)ccc1C(=O)NCCN1CCOCC1 | -2.94 | -4.33
O=C(NCc1ccccn1)[C@@H]1COC[C@H]2CN(C3CCOCC3)C[C@H]21 | 7.53 | -6.42
CS(=O)(=O)N1CCC(O)(Cn2c(C3CC3)nc3ccccc3c2=O)CC1 | 1.5 | 11.1
CCCn1nc2c(cc1=O)CN(Cc1cc(C)on1)CC2 | 10 | -9.16
COCCN(C)C[C@@H]1CCC[C@@H]2CN(c3cc(OC)ncn3)C[C@@H]21 | 1.66 | 2.29
Cc1ccc(CNC(=O)N2CCCCC2CCNS(C)(=O)=O)cc1 (stereo not drawn) | 1.04 | 6.21
CC(C)c1nc(CC(=O)N2CCCC(n3cncn3)C2)cs1 (stereo not drawn) | -4.06 | -31
Cc1cc(C)n(C2CCCN(C(=O)c3ccc(NC4CC4)nc3)C2)n1 (stereo not drawn) | -1.9 | 27
O=C(NCCc1coc(-c2ccc(F)cc2)n1)NC1CCC(O)CC1 (stereo not drawn) | -3.81 | -24.9
CNC(=O)c1cc2c(nc1N(C)C)CCN(S(=O)(=O)C1CC1)CC2 | 0.364 | -4.82
CCN1CCN(C2CCN(Cc3cc(C)on3)CC2)C1=O | -3.97 | -26.8
COCCNC(=O)Cn1nc(C(C)C)c2cnn(C(C)(C)C)c2c1=O | -1.87 | 5.6
COc1cccc(F)c1C(=O)N1C[C@@H](CN(C)CCO)[C@@H](CO)C1 | -0.268 | -11.4
Cc1noc(Cl)c1CCC(=O)N1CCCCC1Cn1cccn1 (stereo not drawn) | 1.35 | -6.37
NCc1cnn(-c2ccccc2C(=O)NCc2ccncc2)c1 | -3.11 | 13.2
CN(C)C[C@H]1OC[C@@H]2CCN(S(=O)(=O)c3ccccc3)C[C@@H]21 | 4.96 | -1.44
COCc1cc(O)nc(C2CCCN(Cc3cc(OC)ccc3F)C2)n1 (stereo not drawn) | 1.71 | 17.7
Cn1ccc(C(=O)NC2CCN(c3ncccn3)CC2)cc1=O | 4.84 | 24.2
CCc1noc(C(C)N2CCC(C(=O)Nc3cnn(CC)c3)CC2)n1 (stereo not drawn) | -3.65 | -12.4
Cc1nc(C)n(CC2CCCN2Cc2nc3ccccc3nc2C)n1 (stereo not drawn) | -11.8 | -7.98
O=C(NC1CCCC1)[C@@H]1CN(Cc2nccs2)C[C@H]2OCC[C@H]21 | 4.4 | -7.97
COc1ccccc1CC(=O)NS(C)(=O)=O | -7.77 | 0.472
